Screening results (PubChem)
Luciferase inh – Firefly luciferase inhibition profiling of diverse chemical library using quantitative high-throughput screening; purified P. pyralis luciferase, luminescence, biochemical; Potency, µM (series often up to 115 µM), actives largely listed as inhibitors; actives 2.5% (n = 76,000); AID 1347043, 2019; further: potency means the concentration at half of the fitted maximal effect; nearly all actives have a fitted effect of over 65% in size
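FLuc 10nM, D-luciferin 10uM, ATP 10uM, Mg acetate 10mM, Tris acetate pH 7.5, Tween/BSA; cpd qHTS; enzyme added last; CCD luminescence.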
SNCA expr inhib – Primary qHTS assay for inhibitors of alpha-synuclein gene (SNCA) expression. HEK-293 SNCA-luciferase knock-in, luminescence, 24 h. Potency, µM (doses to about 57.2 µM), inactives show at the top dose activity change, negative = inhibition, most hits filed as inhibitors. actives 0.17% (n = 140,000). AID 1671194, 2021;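 further: potency means the concentration at half of the fitted maximal effect; plate controls were DMSO cells for no effect and cell-free wells for full effect; nearly all actives have a fitted effect of over 45% in size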
IP6K1 inhibitor – Primary qHTS assay for small molecule inhibitors of Inositol hexaphosphate kinase 1 (IP6K1); actives 0.81% (n = 140,000); IP6K1 kinase, ADP-Glo luminescence, 2 h; hits give low values; activity change, % (series mostly up to about 58 µM); Inositol hexakisphosphate kinase 1 (Homo sapiens), Q92551; in the data active means activity change below about -25%
Target sequence (Q92551 whole entry, looked up): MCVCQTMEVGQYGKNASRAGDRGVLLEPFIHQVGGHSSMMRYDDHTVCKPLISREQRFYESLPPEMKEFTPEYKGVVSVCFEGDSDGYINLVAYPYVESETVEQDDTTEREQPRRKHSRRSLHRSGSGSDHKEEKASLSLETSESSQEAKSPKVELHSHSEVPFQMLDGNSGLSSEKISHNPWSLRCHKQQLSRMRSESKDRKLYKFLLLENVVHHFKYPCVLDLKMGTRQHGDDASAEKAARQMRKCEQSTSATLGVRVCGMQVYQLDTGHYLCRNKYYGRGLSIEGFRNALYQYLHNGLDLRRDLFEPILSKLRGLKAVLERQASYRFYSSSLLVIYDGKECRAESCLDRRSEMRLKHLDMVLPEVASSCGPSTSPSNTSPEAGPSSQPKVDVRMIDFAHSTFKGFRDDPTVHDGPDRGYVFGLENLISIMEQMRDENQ
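ADP-Glo luminescence measures ADP made by human IP6K1 during a 2 h RT reaction with ATP/IP6 (mix at 1.3 mM/130 uM); top library doses 57.5 and 19.1 uM final.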
SNCA viab count – GF-AFC viability counterscreen for inhibitors of alpha-synuclein gene (SNCA) expression; HEK-293-SNCA-luc viability, GF-AFC fluorescence, 24 h; Potency, µM (series often up to 57.1 µM), inactives show at the top dose activity change, negative = cytotoxicity, actives largely listed as cytotoxic; actives 0.12% (n = 150,000); AID 1671193, 2021;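 further: potency means the concentration at half of the fitted maximal effect; 0% = DMSO-treated cells and -100% = medium-only wells without cells; nearly all actives have a fitted effect of over 30% in size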
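Cytotoxicity counterscreen: after 24 h compound treatment of genome-edited SNCA-luciferase HEK-293 cells, live-cell protease substrate GF-AFC read by fluorescence after 30 min; activity scaled between DMSO (0%) and medium-only (-100%), curves Hill-fitted.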
3T3 cytotox – Cytotoxic Profiling in NIH 3T3 Cell Line of Diverse Libraries Using Quantitative High-Throughput Screening. NIH 3T3 viability, CellTiter-Glo ATP luminescence, 48-72 h. Potency, µM (top dose mostly 96.7 µM), for the others: at the top dose activity change, negative = cytotoxicity, actives largely listed as inhibitors. actives 4.3% (n = 94,000). AID 1345082, 2018; further: potency means the concentration at half of the fitted maximal effect; nearly all actives have a fitted effect of over 55% in size
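Viability of NIH 3T3 cells after 48 or 72 hr compound treatment at 37 °C was assessed by CellTiter-Glo, with luminescence imaged following a 10 min room-temperature step.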
HEK cytotox – Cytotoxic Profiling in HEK 293 Cell Line of Diverse Libraries Using Quantitative High-Throughput Screening. Potency, µM (titrated, usually from 115 µM), for inactives: at the top dose activity change, negative = cytotoxicity, most hits filed as inhibitors. actives 6.6% (n = 94,000). HEK 293 viability, ATP luminescence (CellTiter-Glo), 48-72 h; further: potency means the concentration at half of the fitted maximal effect; nearly all actives have a fitted effect of over 60% in size
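ATP-coupled CellTiter-Glo luminescence served as viability read-out, recorded 10 min after reagent addition at room temperature. HEK 293 cells, 250 cells/well, had been incubated with pintool-transferred compound for 48 or 72 hr at 37 degree Celsius.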
Active calls of the source: *; i = inactive; ? = inconclusive; . = no result given; ! = not confirmed by another sample; [ ] = another dose, or the depositor's remark. Rows were chosen to be rich in hits. Some 7.3% of all compounds tested hit in one or more screens of this group. Unless noted, the call rests on the fitted dose curve; in most records, active means well fitted curve in the direction sought with a large enough effect; inconclusive means small, poorly fitted or top-dose-only effect, or another doubt; inactive means no such curve, though single readings can be large; an effect the other way counts as inactive or inconclusive. Unless noted, on the % scale 0 is the no-effect control and ±100 the full control effect.

SMILES	Luciferase inh	SNCA expr inhib	IP6K1 inhibitor	SNCA viab count	3T3 cytotox	HEK cytotox
Cn1ncc2c(C(=O)Nc3cccc(C(F)(F)F)c3)cc(-c3ccc(C(F)(F)F)cc3)nc21	.	.	-11	.	7.9µM*	11µM*
Cc1noc(C)c1[S+](=O)([O-])N1CCCC2(COc3ccccc3C(=O)N2)C1 (configuration not stated)	i	?	15	?	35µM*	22µM*
Cn1cnc2cc(-c3cccc(N4CCOCC4)c3)cc(C(=O)NCc3cccnc3)c21	i	-9%[87.6 µM]	-10	3%[87.6 µM]	?	-21%[172 µM]
COCc1ccc2c(c1)c(OC(C)(C)C(=O)NCCc1ccccn1)nn2CCC(C)C	i	-27%[87.6 µM]	5	-30%[87.6 µM]	?	?
CC(C)CCN1CCC2(CC1)CC(=O)N(c1ccccc1)c1ccccc1O2	i	?	-3	?	?	45µM*
O=C1Nc2ccc(-c3ccc4c(c3)OCO4)cc2C(=O)N2CCN(C(=O)c3cccs3)C[C@@H]12	i	-14%	-17	-17%	35µM*	32µM*
CCN1c2cc(C(=O)Nc3ccc(-n4ccnc4)cc3)ccc2C(=O)N2CCCCCC21 (configuration not stated)	i	2%	-11	?	11µM*	?
CCCCCC(=O)N[C@H]1C[C@@H](Cc2cc(COc3ccccc3)on2)C1(C)C	i	?	13	?	40µM*	?
CC1=C[C@@H](CNC(=O)c2cccnc2)[C@H](C(C)C)C[C@H]1CC(=O)N1CCCC1	63µM*	71%[87.6 µM]	7	-16%[87.6 µM]	-10%[138 µM]	-15%[172 µM]
O=C(Cc1cccc(Cl)c1)NC1CCCN(c2ccc3nnc(-c4ccccc4)n3n2)C1 (configuration not stated)	.	.	7	.	35µM*	35µM*
COc1cccc(-c2cc(C3CCN(C(=O)Nc4cc(C)cc(C)c4)CC3)[nH]n2)c1	i	-33%	7	-13%	?	40µM*
CCOC(=O)c1cc2c(=O)n3ccccc3nc2n(Cc2ccco2)c1=NC(=O)c1cccc(Br)c1	.	2%	-4	6%	.	.
CCC[C@@H]1CN(Cc2cc(OC)c(SC)cc2OC)C[C@H]1NC(C)=O	i	-2%	4	2%	-23%	?
O=S(=O)(c1cccc2ccccc12)N1CCCC(CO)(Cc2cccc(Cl)c2)C1 (configuration not stated)	i	-4%	15	-15%	45µM*	?
CC1(C(=O)NCc2ccc(F)cc2)CCCc2cnc(Nc3cccnc3)nc21 (configuration not stated)	i	-18%[87.6 µM]	-7	-14%[87.6 µM]	?	-16%[172 µM]
Cn1c(N2CCN(C(=O)CC[C@H]3NC(=O)c4ccccc4NC3=O)CC2)nc2ccccc21	i	-16%	13	10%	0%	-2%
COc1ccc(-c2nc(C3CC(=O)N(Cc4ccccc4OC)C3)no2)c(C)c1 (configuration not stated)	i	-32%	19	-13%	?	?
CNc1ccc(-c2noc([C@@H]3CCCN3Cc3ccccn3)n2)cn1	?	26%[87.6 µM]	-9	-7%[87.6 µM]	?	-24%[172 µM]
COc1cccc(N2C(=O)NC(=NC3CCCCC3)C23CCN(Cc2cccn2C)C3)c1 (configuration not stated)	.	-25%	3	?	-10%	-7%
Cc1ncsc1C(=O)N1CCC2(CC1)OC(=O)N(Cc1ccccc1F)C2(C)c1ccccc1 (configuration not stated)	i	10%	-11	-1%	10µM*	-29%
CCOCC(=O)N1CCCN(S(C)(=O)=O)c2ccccc21	i	-16%	-6	6%	4%	i
Cc1cccc(C(=O)N2C[C@@H](Oc3ccccc3)C[C@@H]2C(=O)N2CCOCC2)c1	i	4%	13	-16%	-27%	?
O=c1[nH]c2ccccc2n1C1CCN(c2nccc(-c3cccnc3)n2)CC1	i	?	-3	?	32µM*	14µM*
O=C(Cc1ccc(F)cc1)NCCn1ccn2nc(-c3ccc(F)cc3)cc2c1=O	?	-7%	-5	6%	?	?
Cc1noc(C)c1-c1cc2cc(C(C)C)oc2c(NC(C)C)n1	i	62%[87.6 µM]	-6	?	79µM*	89µM*
SMILES	Luciferase inh	SNCA expr inhib	IP6K1 inhibitor	SNCA viab count	3T3 cytotox	HEK cytotox
CC(C)C(=O)Nc1ccc(C2(C(=O)NCc3ccc(F)c(Cl)c3)CCC2)cc1	i	-7%	-2	11%	35µM*	79µM*
O=C1Nc2ccccc2CN(CC2CC2)C12CCNCC2	.	-15%	-20	3%	i	i
C[C@@H](NC(=O)C1CCCC1)c1onc(-c2ccc(F)cc2)c1C(=O)O	i	-15%[87.6 µM]	8	3%[87.6 µM]	3%[138 µM]	i
O=C([C@H]1CCCN1C(=O)C1CC1)N1CCCC(c2nc3ccncc3[nH]2)C1 (some centres not stated)	.	5%	12	5%	i	0%
CCCn1ccc2sc(C)c(C(=O)O)c2c1=O	i	48%	0	1%	i	16%
COc1ccc(C(=O)N2CCCC(CO)CCNC(=O)CC2)cn1 (configuration not stated)	i	-1%	-7	6%	-3%	5%
CN(C)Cc1ccc(-c2cc3c(ccn3Cc3ccncc3)c(N3CCOCC3)n2)cc1	i	-9%[87.6 µM]	-12	-22%[87.6 µM]	?	100µM*
Cc1nn(C)c(C)c1CCC(=O)NCCc1ncc(C)n1C1CC1	i	14%	3	5%	-2%	3%
CCNC(=O)N[C@@H]1C=C[C@@H](c2c(C)nn(-c3ccc(OC)cc3)c2C)C1	?	-75%[87.6 µM]	-8	?	50µM*	?
CC(C)c1ccc([S+](=O)([O-])c2nnn3c2nc(NCc2ccncc2)c2ccccc23)cc1	.	?	-2	-10%	40µM*	50µM*
COc1ccc(-c2noc([C@@H]3CCCN3C(=O)c3ccc(F)c(Cl)c3)n2)cc1OC	i	43%	8	-11%	?	40µM*
CCn1ncc(CN2CC(F)(F)C[C@H]2c2nc(C(=O)NC)no2)c1C	i	18%	8	-2%	i	2%
NC(=O)[C@@H]1C[C@H](Oc2cccnc2)CN1S(=O)(=O)Cc1ccccc1F	i	-1%	8	-10%	-11%	2%
